# FBW7 act – FBW7 E3 ligase activators, primary screen, biochemical, AlphaScreen, human; AlphaScreen FBW7–phospho-cyclin E peptide binding, activator screen; normalized activity (activation), % at 26.1 µM; 650,000 compounds, 0.13% hits; AID 1259310, 2017; in the data active = normalized activity above about 1.9%;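 note: purified mutant Fbw7 with reduced substrate affinity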
# TEAD-YAP inh – TEAD-YAP interaction inhibition, primary screen, TEAD-YAP interaction inhibitor project, luminescence, HEK-TIYL cells; inhibition, % at 9.12 µM; 640,000 compounds, 1.4% hits; TEAD-Gal4/YAP UAS-luciferase luminescence; in the data active = inhibition above about 32%;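 note: 0% = median of test compound wells and 100% = reference inhibitor wells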
# MITF inh – MITF inhibitors, primary screen, biochemical, AlphaScreen, human. Microphthalmia-associated transcription factor (Homo sapiens), O75030. AlphaScreen MITF homodimerization, bead proximity signal. inhibition, % at 2.6 µM. 650,000 compounds, 0.91% hits. AID 1259374, 2018; in the data active = inhibition above about 50%;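 note: 0% = vehicle wells with protein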
# Target sequence (O75030 whole entry, looked up): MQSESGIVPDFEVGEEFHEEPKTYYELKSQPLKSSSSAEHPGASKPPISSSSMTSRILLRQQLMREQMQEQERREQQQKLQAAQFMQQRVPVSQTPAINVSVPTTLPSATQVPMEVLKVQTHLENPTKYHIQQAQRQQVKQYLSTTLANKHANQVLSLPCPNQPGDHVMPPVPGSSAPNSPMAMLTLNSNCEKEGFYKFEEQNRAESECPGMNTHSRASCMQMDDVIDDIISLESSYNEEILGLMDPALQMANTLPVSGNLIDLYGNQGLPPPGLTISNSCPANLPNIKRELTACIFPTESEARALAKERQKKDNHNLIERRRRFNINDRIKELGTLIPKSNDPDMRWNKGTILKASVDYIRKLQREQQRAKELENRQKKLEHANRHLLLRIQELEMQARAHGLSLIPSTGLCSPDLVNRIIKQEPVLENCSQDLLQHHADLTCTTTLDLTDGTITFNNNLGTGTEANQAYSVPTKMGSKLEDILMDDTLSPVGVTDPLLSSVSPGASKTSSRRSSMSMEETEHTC
# GPR151 ag – activators of human GPR151, primary screen, cell-based, PathHunter beta-arrestin, luminescence; PathHunter beta-arrestin GPR151 cells; activation, % at 11.2 µM; 650,000 compounds, 1% hits; AID 1508602, 2020; in the data active = activation above about 4.9%;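 note: 0% = median of compound wells and 100% = cells with positive control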
# Numbers without * were called inactive. Most compounds without a hit are left out; they make up all but 3.4% or so of the library.
SMILES,FBW7 act,TEAD-YAP inh,MITF inh,GPR151 ag
CCc1ccc2oc(-c3ccccc3)cc(=NCC(=O)O)c2c1,0,32*,14,-3
COc1cc(C2CC(=O)c3c(ccc4ccccc34)N2)ccc1O (stereo not given),0,8,-7,0
COc1ccc(/C=C/C(=O)Nc2ccc(S(=O)(=O)N(C)Cc3ccccc3)cc2)cc1,0,43*,-7,4
COC(=O)c1ccc(OCCOCCOc2cccc3ccc(C)nc23)cc1,0,2,7,-1
O=C(CCl)N(Cc1cccs1)C1CCS(=O)(=O)C1 (stereo not given),0,60*,3,-1
Nc1cccc(-c2nc(NCCO)c3ncn(-c4ccsc4)c3n2)c1,0,63*,10,-2
COc1cc(CN2CCN(C/C=C/c3ccccc3)CC2)c([N+](=O)[O-])cc1OC,0,0,4,-1
CC1(C)CC(N2CCCC2)=CC(=[N+]2CCCCCC2)C1,0,66*,17,-1
Cc1ccc(S(=O)(=O)N(CC(O)CN(C)C)c2ccccc2[N+](=O)[O-])cc1 (stereo not given),0,-5,-4,1
CCOc1ccc(-c2nc(CSCC(=O)NCCCN3CCCC3)c(C)o2)cc1,0,-3,-4,0
O=C1CCC(=O)N1c1ccc(F)c(Cl)c1,0,-5,-1,0
COc1ccccc1CN(Cc1cc2cccc(C)c2n2nnnc12)C(=O)c1ccncc1,0,34*,-1,0
CCc1ccccc1NC(=O)C/C(C)=N\NC(=O)c1cccc(Br)c1,0,-39,5,0
Cn1cnnc1-c1ccc(Nc2ncc(F)c(-c3cc(F)cc(N4CCOCC4)c3)n2)cc1,0,72*,19,4
CC(C)c1ccc(C2NN=C(c3ccccc3)S2)cc1 (stereo not given),1,70*,-6,-7
O=[N+]([O-])c1ccc(N2N=C(c3ccccc3)CC2c2ccccc2)cc1 (stereo not given),0,-3,-1,-1
O=C1C=C(Nc2ccc(Cl)cc2)CC(c2ccccc2)C1 (stereo not given),0,33*,12,0
O=C(N/N=C/c1ccc(O)cc1O)C(=O)N/N=C/c1ccc(O)cc1O,-1,5,99*,-2
O=C(NC1CC1)c1c(-c2ccccc2)nc2ccccn12,2,-8,17,4
O=C(NCc1cccnc1)c1ccc(N2CCCCC2)c([N+](=O)[O-])c1,0,22,8,1
COc1ccccc1NC(=O)CSc1nc2c(oc3ccccc32)c(=O)n1Cc1ccc(C)cc1,0,0,13,-1
O=C1CC(c2ccc3c(c2)OCCO3)Oc2ccc([N+](=O)[O-])cc21 (stereo not given),0,52*,17,-1
O=C(Nc1nc(-c2ccccc2)cs1)c1ccc(I)cc1,0,1,19,-1
CN1C(=O)C(C)(C)COc2cc(NC(=O)Nc3ccc4c(c3)OCO4)ccc21,0,-55,8,-1
COc1cccc(OC)c1OCCN1CCNCC1,0,-7,3,0
SMILES,FBW7 act,TEAD-YAP inh,MITF inh,GPR151 ag
O=C(O)CNC(=O)COc1cccc(Br)c1,0,-1,0,4
COc1cccc(CNC(=O)CCC2(Cc3ccc4ccccc4c3)CCC(=O)N2)c1 (stereo not given),0,5,8,1
C=CCSC(=C(C#N)C#N)c1cc2c([nH]1)CCCC2,0,51*,10,-1
CC(=O)Nc1ccc(NC(C)=O)c2c1C(=O)c1c(NC(C)=O)ccc(NC(C)=O)c1C2=O,0,1,82*,2
O=C1/C(=C/c2ccc3c(c2)OCO3)SC(=S)N1Cc1ccco1,1,2,8,0
Cc1ccc(N2C(=O)CSC2c2cccc([N+](=O)[O-])c2)cc1F (stereo not given),0,34*,0,-1
CSc1ccccc1C(=O)Nc1nc(-c2ccccn2)cs1,-2,14,28,-1
COc1ccc(C(=O)N/N=C(\C)c2ccc(C#N)cc2)cc1OC,0,41*,1,-1
COC(=O)c1ccc(C2Nc3ccc(C(=O)O)cc3C3C=CCC32)cc1 (stereo not given),-1,4,75*,0
Nc1nonc1N=NN(CC(=O)Nc1c(Cl)cccc1Cl)c1nonc1N,0,-3,8,-1
COc1ccc(CNC(=O)C(=O)c2c(C)[nH]c3ccccc23)cc1,0,-1,-3,1
Cc1cc(C2C(C#N)=C(N)N(N(C)C)C3=C2C(=O)CC(c2ccccc2)C3)c(C)s1 (stereo not given),0,55*,-7,0
Cc1cc(Br)ccc1OCC(=O)Nc1ccc(Cl)cn1,0,-25,17,0
CC(=O)/C(N=Nc1ccc(Br)cc1)=C(\C)O,0,6,7,0
c1cn2c(-c3ccsc3)cnc2c(NCC2CC2)n1,0,3,-9,0
Cc1[nH]c2ccccc2c1C(c1ccncc1)N1CCC(C)CC1 (stereo not given),0,-2,-1,0
O=C(Nc1cccc2cnccc12)c1cccc(S(=O)(=O)N2CCCCCC2)c1,0,38*,8,1
CCN1/C(=C/c2sc3ccccc3[n+]2CCO)Sc2ccccc21,1,38*,21,2
CCc1ccc(/C=N/NC(=O)c2ccccn2)cc1,0,30,4,-5
COc1ccc(-c2cn3nc(N4CCCC(C(=O)O)C4)sc3n2)cc1 (stereo not given),0,-4,42,0
Cc1ccnc(NC(c2cccs2)c2ccc3cccnc3c2O)c1 (stereo not given),-2,52*,9,0
N#CCC(=O)N/N=C/c1ccc(N2CCOCC2)o1,0,0,54*,-1
CC(C)c1ccc2oc(-c3ccc(NC(=O)COc4ccccc4)cc3)nc2c1,0,69*,-3,-1
CC(=O)/C=C/c1ccc(OCc2ccccc2)cc1,0,44*,8,-5
Nc1nonc1-c1nc2ccccc2n1CC(=O)Nc1ccccc1C(F)(F)F,0,34*,3,-1
SMILES,FBW7 act,TEAD-YAP inh,MITF inh,GPR151 ag
COc1ccccc1CN1C[C@@H]2C[C@@H](c3ccc(F)cc3)N3CCC[C@@]23C1=O,0,4,-7,-1
CCN(Cc1ccccc1)S(=O)(=O)c1cc(C(=O)Nc2ccc(Cl)c(Cl)c2)ccc1F,0,55*,12,1
Cc1ccc(Cl)cc1NC(=S)N(CCCN1CCCCCC1)Cc1ccco1,0,7,-11,0
COc1ccc(C2Nc3ccccc3C(=O)N2c2ccccc2)cc1COc1ccc(F)cc1 (stereo not given),0,-9,7,1
COc1ccc(S(=O)(=O)Nc2ccc(OC)c(OC)c2)cc1Cl,0,38*,-2,2
CC(C)c1ccc(NC(=O)CSc2nc3[nH]ncc3c(=O)n2-c2ccccc2)cc1,0,39*,3,4
CN1CCN(CCCNc2nc(=S)[nH]c3ccccc23)CC1,0,-5,-9,0
